{"source": "PubChem BioAssay AID504753", "about": "(Sanford-Burnham Center for Chemical Genomics, 2011)", "note": "Out of some 2,400 compounds screened, about 820 (34%) were called active.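 How the source made its calls: active means inhibition of at least 50% at 20 µM in any single replicate; inactive means the rest.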 The list is a sample of the results."}
{"tested_on": "glucose-6-phosphate dehydrogenase-6-phosphogluconolactonase (PfGluPho), Plasmodium falciparum 3D7", "experiment": "malaria parasite PfGluPho enzyme inhibition – biochemical, fluorescence intensity, single concentration, confirmation (AID 504753);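 further: 0% = DMSO with substrate and 100% = DMSO lacking glucose-6-phosphate substrate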", "conditions": "recombinant PfGluPho, NADPH-diaphorase-resazurin fluorescence; at 20 µM; hits give high values"}
{"smiles": "O=C1NC(=O)N(c2ccccc2)C(=O)/C1=C/c1ccc([N+](=O)[O-])s1", "inhibition": "64.4% (active)"}
{"smiles": "COc1cccc(-c2nc3ccc(N4CCN(C)CC4)cc3[nH]2)c1", "inhibition": "13.5% (inactive)"}
{"smiles": "Cc1cc(C)c2c(c1)NP(=S)(c1ccccc1)N2", "note": "(stereo not given)", "inhibition": "-21% (inactive)"}
{"smiles": "COC(=O)N(c1ccc(OC)cc1)P1(=S)OCCC(C)O1", "note": "(stereo not given)", "inhibition": "34.3% (inactive)"}
{"smiles": "O=C(CSC1c2ccccc2-c2ccccc21)N/N=C/c1ccccc1", "inhibition": "35.3% (inactive)"}
